# Experimental data reported in publication PMC5540273 (PLoS ONE, 2017).
# System: STK35
# Conditions: concentration: 1 μM, replicates: in singlicate; n = 1
# 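Note: KINOMEscan kinase panel screen.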
row,SMILES,%Inh [%]
1,Cl.c1ccc(-c2n[nH]cc2-c2ccnc(-c3ccc(CN4CCOCC4)cc3)c2)nc1 [GW776245],0
2,Cc1nnc(-c2ccc3occ(-c4ccc(S(C)=O)cc4)c3c2)[nH]1 (stereo not shown),22
3,Cn1ccc2ncnc(Oc3ccc(Nc4nc5ccccc5[nH]4)cc3)c21,19
4,COc1cc2ncn(-c3cc(OCC4CCCO4)c(C(N)=O)s3)c2cc1OC (stereo not shown) [GSK204607],90
5,Cc1cccc(-c2nc(-c3ccc(S(C)(=O)=O)cc3)sc2-c2ccnc(NCCc3ccccc3)c2)c1,9
6,COC(=O)c1c(-c2ccccc2)c2cc(C(=O)O)ccc2c(=O)n1Cc1ccccc1,0
7,Cl.Oc1ccc(-c2nc(-c3ccccc3)[nH]c2-c2ccncc2)cc1 [SB-428218],0
8,CC(=O)Nc1nc2cnc(Nc3cc(NC(=O)c4cccc(CCC#N)c4)ccc3C)nc2s1,0
9,CSc1nn2c(=O)cc(N3CCOCC3)nc2n1Cc1cccc(C(F)(F)F)c1C [GSK2363608],0
10,O=C(Nc1n[nH]c2nc(-c3nccs3)c(Br)cc12)C1CCCC1 [SB-742609],0
11,CCn1c(-c2ccccn2)nc2cnccc21 [SB-736398],1
12,NC(=O)c1nnc2ccccc2c1N,10
13,COc1ccc(Nc2nccc(NCCNC(=O)Nc3ccccc3F)n2)cc1 [GSK1379901],0
14,Cc1cc(N2Cc3ccccc3C2)nc(Nc2ccc(S(=O)(=O)N3CCOCC3)cc2)n1.Cl [GSK1669917],0
15,CC1=C(C(=O)Nc2cc3cn[nH]c3cc2F)C(c2ccc(C(F)(F)F)cc2)CC(=O)N1 (stereo not shown) [GSK429286],0
16,COC(=O)c1c(-c2ccccc2)c2cc(OC)ccc2c(=O)n1Cc1ccccc1,3
17,O=C(O)COc1ncnc2cc(-c3ccc4[nH]ncc4c3)sc12,0
18,Nc1nc(-c2nccs2)c(-c2ccnc3ccccc23)s1 [GW693542],0

row,SMILES,%Inh [%]
1,Cn1cncc1-c1ccc2ncnc(Nc3ccc(OCc4ccccc4)cc3)c2c1 [GW320571],10
2,O=C(Nc1ccc2c(c1)OCO2)NC1CCN(c2ccnc(Nc3ccc(F)cc3)n2)C1 (stereo not shown) [GSK1379724],0
3,Cc1ccccc1-n1cnc2c(N)ncnc21 [SKF-97510],0
4,Cn1ccc2ncnc(Oc3ccc(NC(=O)Nc4ccccc4)cc3)c21,17
5,O=C1NC(=O)C(N2CCc3ccccc32)=C1c1ccccc1Cl [SB-373598],1
6,O=C(Nc1ccccc1)Nc1cccc(Oc2ccc3nccn3n2)c1,11
7,Nc1ncnc2[nH]c(-c3ccccc3)nc12 [AH5015],0
8,CS(=O)(=O)c1ccc(-c2c(-c3ncn[nH]3)sc(N3CCOCC3)c2C#N)cc1,0
9,Cc1c(O)cccc1Nc1ccnc2ccc(C(F)(F)F)cc12.Cl [GW466413],0
10,CS(=O)(=O)c1ccc(-c2nc3n(c2-c2ccncc2)CCC3)cc1 [SKF-105942],0
11,Cc1cc(NCC(c2ccccc2)c2ccccc2)nc(NCc2ccc(C(F)(F)F)cc2)n1 [GW497681],0
12,Cl.NC(=O)c1cccc(Nc2nccc(Nc3ccc(Oc4cccc(Cl)c4)c(Cl)c3)n2)c1 [GW659008],0
13,CC(C)(C)c1ccc(C(=O)Nc2cn3cc(Cl)ccc3n2)cc1,0
14,O=c1cc(N2CCOCC2)nc2n(Cc3cccc(Cl)c3Cl)ccn12 [GSK2286295],0
15,CCCc1ccc(S(=O)(=O)NC2CCN(c3ccnc(Nc4ccc(F)cc4)n3)C2)cc1 (stereo not shown) [GSK1379715],0
16,O=S(=O)(c1ccc(-c2ccnc3[nH]ccc23)cc1)N1CCCC1 [GSK846226],0
17,COc1ccc(C2=C(Nc3cccc(C(=O)O)c3)C(=O)NC2=O)cc1 [SB-390765],13

# System: STK36
# Conditions: concentration: 1 μM, replicates: in singlicate; n = 1
row,SMILES,%Inh [%]
1,Cl.c1ccc(-c2n[nH]cc2-c2ccnc(-c3ccc(CN4CCOCC4)cc3)c2)nc1 [GW776245],9
2,Cc1nnc(-c2ccc3occ(-c4ccc(S(C)=O)cc4)c3c2)[nH]1 (stereo not shown),3
3,Cn1ccc2ncnc(Oc3ccc(Nc4nc5ccccc5[nH]4)cc3)c21,0
4,COc1cc2ncn(-c3cc(OCC4CCCO4)c(C(N)=O)s3)c2cc1OC (stereo not shown) [GSK204607],0
5,Cc1cccc(-c2nc(-c3ccc(S(C)(=O)=O)cc3)sc2-c2ccnc(NCCc3ccccc3)c2)c1,11
6,COC(=O)c1c(-c2ccccc2)c2cc(C(=O)O)ccc2c(=O)n1Cc1ccccc1,5
7,Cl.Oc1ccc(-c2nc(-c3ccccc3)[nH]c2-c2ccncc2)cc1 [SB-428218],0
8,CC(=O)Nc1nc2cnc(Nc3cc(NC(=O)c4cccc(CCC#N)c4)ccc3C)nc2s1,16
9,CSc1nn2c(=O)cc(N3CCOCC3)nc2n1Cc1cccc(C(F)(F)F)c1C [GSK2363608],0
10,O=C(Nc1n[nH]c2nc(-c3nccs3)c(Br)cc12)C1CCCC1 [SB-742609],0
11,CCn1c(-c2ccccn2)nc2cnccc21 [SB-736398],0
12,NC(=O)c1nnc2ccccc2c1N,0
13,COc1ccc(Nc2nccc(NCCNC(=O)Nc3ccccc3F)n2)cc1 [GSK1379901],0
14,Cc1cc(N2Cc3ccccc3C2)nc(Nc2ccc(S(=O)(=O)N3CCOCC3)cc2)n1.Cl [GSK1669917],4
15,CC1=C(C(=O)Nc2cc3cn[nH]c3cc2F)C(c2ccc(C(F)(F)F)cc2)CC(=O)N1 (stereo not shown) [GSK429286],0
16,COC(=O)c1c(-c2ccccc2)c2cc(OC)ccc2c(=O)n1Cc1ccccc1,11
17,O=C(O)COc1ncnc2cc(-c3ccc4[nH]ncc4c3)sc12,0
18,Nc1nc(-c2nccs2)c(-c2ccnc3ccccc23)s1 [GW693542],0

row,SMILES,%Inh [%]
1,Cn1cncc1-c1ccc2ncnc(Nc3ccc(OCc4ccccc4)cc3)c2c1 [GW320571],0
2,O=C(Nc1ccc2c(c1)OCO2)NC1CCN(c2ccnc(Nc3ccc(F)cc3)n2)C1 (stereo not shown) [GSK1379724],0
3,Cc1ccccc1-n1cnc2c(N)ncnc21 [SKF-97510],27
4,Cn1ccc2ncnc(Oc3ccc(NC(=O)Nc4ccccc4)cc3)c21,0
5,O=C1NC(=O)C(N2CCc3ccccc32)=C1c1ccccc1Cl [SB-373598],22
6,O=C(Nc1ccccc1)Nc1cccc(Oc2ccc3nccn3n2)c1,0
7,Nc1ncnc2[nH]c(-c3ccccc3)nc12 [AH5015],4
8,CS(=O)(=O)c1ccc(-c2c(-c3ncn[nH]3)sc(N3CCOCC3)c2C#N)cc1,1
9,Cc1c(O)cccc1Nc1ccnc2ccc(C(F)(F)F)cc12.Cl [GW466413],0
10,CS(=O)(=O)c1ccc(-c2nc3n(c2-c2ccncc2)CCC3)cc1 [SKF-105942],0
11,Cc1cc(NCC(c2ccccc2)c2ccccc2)nc(NCc2ccc(C(F)(F)F)cc2)n1 [GW497681],0
12,Cl.NC(=O)c1cccc(Nc2nccc(Nc3ccc(Oc4cccc(Cl)c4)c(Cl)c3)n2)c1 [GW659008],0
13,CC(C)(C)c1ccc(C(=O)Nc2cn3cc(Cl)ccc3n2)cc1,0
14,O=c1cc(N2CCOCC2)nc2n(Cc3cccc(Cl)c3Cl)ccn12 [GSK2286295],43
15,CCCc1ccc(S(=O)(=O)NC2CCN(c3ccnc(Nc4ccc(F)cc4)n3)C2)cc1 (stereo not shown) [GSK1379715],0
16,O=S(=O)(c1ccc(-c2ccnc3[nH]ccc23)cc1)N1CCCC1 [GSK846226],0
17,COc1ccc(C2=C(Nc3cccc(C(=O)O)c3)C(=O)NC2=O)cc1 [SB-390765],22
